Reference: PubChem BioAssay AID1159580 (chemical genetic matrix, 2015)
Values joined by “and” are separate entries in the source; they are usually repeats but may differ in a detail not shown here. Equal values may be shown once. The whole screen tested about 5,500 compounds, of which about 2,000 (36%) were called active. Inconclusive results (about 18%) are left out. Rule as the data show it: active = normalized growth mostly below about 0.91 (no sharp cut-off); inconclusive = no clear call, values can overlap the other calls; inactive = mostly above about 0.92. The list shows a part of the results.

Assay: chemical genetic growth profiling, strain panel (AID 1159580);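 also: tested at 20 µM; growth read once vehicle control cultures reached saturation at 30 °C; 1 = growth at the plate median or of vehicle wells; lower values mean less growth of the strain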
Settings: S. cerevisiae deletion strains, growth OD

Measured: normalized growth

CC1(C)S[C@@H]2[C@H](NC(=O)COc3ccccc3)C(=O)N2[C@H]1C(=O)O
inactive: locus YAL013W, strain DEP1, hits give low values 1 | locus YAL021C, strain ccr4, hits give low values 1.01 | locus YAL026C, strain drs2, hits give low values 1 | locus YAL030W, strain snc1, hits give low values 0.989 | locus YBL061C, strain skt5, hits give low values 0.985 | locus YBR009C, strain hhf1, hits give low values 1.01 | locus YBR021W, strain FUR4, hits give low values 1.02 | locus YBR023C, strain chs3, hits give low values 0.996 | locus YBR171W, strain sec66, hits give low values 0.969 | locus YBR229C, strain ROT2, hits give low values 1 | locus YBR231C, strain swc5, hits give low values 0.975 | locus YBR279W, strain paf1, hits give low values 0.999 | locus YCL011C, strain gbp2, hits give low values 1 | locus YCL016C, strain dcc1, hits give low values 1.02 | locus YCL029C, strain bik1, hits give low values 1.04 | locus YCL069W, strain vba3, hits give low values 0.993 | locus YCR088W, strain abp1, hits give low values 0.997 | locus YDL005C, strain med2, hits give low values 0.994 | locus YDL035C, strain GPR1, hits give low values 1.01 | locus YDL040C, strain nat1, hits give low values 0.993 | locus YDL074C, strain BRE1, hits give low values 1.01 | locus YDL101C, strain DUN1, hits give low values 1.01 | locus YDL134C, strain PPH21, hits give low values 1.01 | locus YDL185W, strain tfp1, hits give low values 1.01 | locus YDL192W, strain arf1, hits give low values 1.03 | locus YDR001C, strain nth1, hits give low values 0.99 | locus YDR069C, strain doa4, hits give low values 0.98 | locus YDR101C, strain arx1, hits give low values 1.02 | locus YDR137W, strain rgp1, hits give low values 0.975 | locus YDR150W, strain NUM1, hits give low values 0.999 | locus YDR159W, strain sac3, hits give low values 1 | locus YDR162C, strain NBP2, hits give low values 1.01 | locus YDR195W, strain ref2 0.955 | locus YDR297W, strain sur2, hits give low values 0.991 | locus YDR318W, strain mcm21, hits give low values 1.02 | locus YDR334W, strain swr1, hits give low values 0.993 | locus YDR335W, strain msn5, hits give low values 0.986 | locus YDR388W, hits give low values 1.02 | locus YDR392W, strain spt3, hits give low values 1.03 | locus YDR502C, strain sam2, hits give low values 1.03 | locus YEL003W, strain gim4, hits give low values 0.997 | locus YEL037C, strain rad23, hits give low values 0.992 | locus YEL061C, strain CIN8 (second series), hits give low values 0.986 | locus YEL061C, strain CIN8, hits give low values 1 | locus YER015W, strain faa2, hits give low values 0.999 | locus YER016W, strain bim1, hits give low values 1 | locus YER110C, hits give low values 1.02 | locus YER111C, strain swi4, hits give low values 0.99 | locus YER155C, strain BEM2 (second series), hits give low values 0.977 | locus YER155C, strain BEM2, hits give low values 0.999 | locus YER167W, strain BCK2, hits give low values 1 | locus YFR010W, strain ubp6, hits give low values 0.98 | locus YGL078C, strain dbp3, hits give low values 1.02 | locus YGL086W, strain mad1, hits give low values 1.01 | locus YGL167C, strain pmr1, hits give low values 0.996 | locus YGL173C, strain kem1, hits give low values 0.991 | locus YGL227W, strain vid30, hits give low values 0.984 | locus YGL240W, strain doc1, hits give low values 0.976 | locus YGL248W, strain PDE1, hits give low values 1.01 | locus YGL253W, strain hxk2, hits give low values 0.998 | locus YGR078C, strain PAC10, hits give low values 1.01 | locus YGR135W, strain pre9, hits give low values 1.02 | locus YGR229C, strain SMI1, hits give low values 1.01 | locus YGR252W, strain gcn5, hits give low values 1.02 | locus YHR013C, strain ard1, hits give low values 1 | locus YHR027C, strain rpn1, hits give low values 1.01 | locus YHR030C, strain SLT2, hits give low values 1.01 and 0.967 | locus YHR079C, strain IRE1 (second series), hits give low values 1.02 | locus YHR079C, strain IRE1, hits give low values 0.98 | locus YHR094C, strain hxt1, hits give low values 1.02 | locus YHR129C, strain ARP1, hits give low values 1 | locus YHR142W, strain chs7, hits give low values 1.01 | locus YHR200W, strain rpn10, hits give low values 1.02 | locus YIL066C, strain RNR3, hits give low values 1.01 | locus YIL073C, strain SPO22, hits give low values 1.07 | locus YIL125W, strain kgd1, hits give low values 1.02 | locus YIR030C, strain dcg1, hits give low values 1.03 | locus YJL092W, strain hpr5, hits give low values 0.976 | locus YJL095W, strain BCK1 (second series), hits give low values 0.99 | locus YJL095W, strain BCK1, hits give low values 1.01 and 0.99 | locus YJL115W, strain asf1, hits give low values 0.988 | locus YJL129C, strain trk1, hits give low values 0.955 | locus YJL134W, strain LCB3, hits give low values 1 | locus YJL154C, strain vps35, hits give low values 0.988 | locus YJL164C, strain tpk1, hits give low values 1.02 | locus YJL166W, strain qcr8, hits give low values 0.953 | locus YJL168C, strain set2, hits give low values 1.02 | locus YJL187C, strain SWE1 (second series), hits give low values 1.01 | locus YJL187C, strain SWE1, hits give low values 0.997 | locus YJR043C, strain POL32, hits give low values 1.01 | locus YJR066W, strain TOR1, hits give low values 0.92
